Measured values from PubChem BioAssay AID1159606 (Sanford-Burnham Center for Chemical Genomics, 2016).
The whole screen tested about 360,000 compounds, of which about 7,300 (2%) were called active. Cut-off read from the data, not from the text of the source: active = inhibition above about 50%; inactive = the rest. For the sample, actives were picked, then their nearest neighbours and some compounds at random.

Assay: inhibitors of TWEAK-Fn14 signaling, primary screen, luciferase reporter cells, uHTS (AID 1159606)
Conditions: TWEAK-stimulated Fn14 reporter cells, luciferase luminescence, 8 h; at 10 µM; stronger effect = higher value

Compound | inhibition
CC(CO)NCC12CC3CC(CC(C3)C1)C2 (stereo not drawn) | 13.3% (inactive)
CCC(c1nnnn1-c1ccc2c(c1)OCCO2)N1CCN(c2ccc(C(F)(F)F)cn2)CC1 (stereo not drawn) | 30.4% (inactive)
O=C(Nc1ccc2c(c1)CCC2)c1cccc(S(=O)(=O)Nc2ccccc2Cl)c1 | 25.9% (inactive)
Cc1ccc(-n2c(SCC(=O)NCc3ccc4c(c3)OCO4)nnc2-c2cccnc2)c(C)c1 | -9.21% (inactive)
CSc1ncnc2c1ncn2CC(=O)C1CCC2C3CCC4=CC(=O)CCC4(C)C3CCC12C (stereo not drawn) | 105% (active)
CC(=O)N1CCCc2cc(S(=O)(=O)CCC(=O)N3CCN(c4ccccc4)CC3)ccc21 | -26.2% (inactive)
COc1ccc2oc(N)nc2c1 | -11.6% (inactive)
Cc1cccc(N2C(=O)c3ccc(C(=O)Nc4cccc(C(=O)O)c4)cc3C2=O)c1 | 8.83% (inactive)
Cc1ccc(Cn2cc(CN3CC(N4CCN(C)CC4)CS3(=O)=O)nn2)cc1 (stereo not drawn) | -2.98% (inactive)
COc1ccc(OC)c(C(=O)c2coc3ccc(OC)cc23)c1 | 67.6% (active)
CCCc1nn(C)c2c(=O)[nH]c(-c3cc(S(N)(=O)=O)ccc3OCC)nc12 | -1.76% (inactive)
FC(F)(F)Oc1ccccc1C(c1nnnn1C1CCCCC1)N1CCN(C/C=C/c2ccccc2)CC1 (stereo not drawn) | 24.4% (inactive)
CCCC(CCC(=O)OC)(C(=O)OCC)c1csc(N)n1 (stereo not drawn) | -16.1% (inactive)
Cc1ccc(F)cc1S(=O)(=O)Nc1cccc(C(=O)N2CCCC(C(N)=O)C2)c1 (stereo not drawn) | -7.05% (inactive)
O=C(CNc1ccccc1N1CCCC1=O)Nc1cc(Cl)ccc1-n1cncn1 | 2.85% (inactive)
NS(=O)(=O)c1cccc(NC(=O)COC(=O)c2cc([N+](=O)[O-])ccc2N2CCCC2)c1 | -16.4% (inactive)
COc1ccc2c(c1)CCC/C2=N\OC(=O)c1ccccc1F | 36.7% (inactive)
N/C(=N\OC(=O)c1ccc([N+](=O)[O-])cc1)c1ccccn1 | 77.4% (active)
COc1ccc(Nc2cc(Sc3ccc(OC)cc3)ncn2)cc1 | 69.9% (active)
Cc1[nH]c2ccccc2c1C(=O)C(=O)NCc1nnnn1-c1cccc(F)c1 | 3.05% (inactive)

Compound | inhibition
COc1nc(OC)nc(N(C)CCO)n1 | 5.06% (inactive)
CSc1nc(-c2ccco2)nn1C(=O)c1ccccc1Cl | 51% (active)
CC(C)(C)c1ccc(C(=O)NCC(=O)OCN2C(=O)c3ccccc3C2=O)cc1 | -8.88% (inactive)
CC1CN(C(=S)SCC(=O)c2ccccc2)CC(C)O1 (stereo not drawn) | 3.23% (inactive)
CC(C(=O)NCC1CCCCC1)N(C)Cc1cccc(Cl)c1 (stereo not drawn) | -0.37% (inactive)
Nc1cccc(OCCCCCOc2cccc(N)c2)c1 | -9.63% (inactive)
Cc1c(NC(=O)c2coc(=O)c(Br)c2)c(=O)n(-c2ccccc2)n1C | 65.9% (active)
COc1cccc2sc(Nc3nc(C)c(C(C)=O)s3)nc12 | 94.3% (active)
Cc1ccc(OCCCC(=O)Nc2ccc3c(c2)OCCO3)cc1 | 63.9% (active)
CCNC(=O)c1cc2c(c(-c3cccc(-c4cncnc4)c3)n1)[C@H](CCO)N(C(C)=O)C2 | -9.64% (inactive)
CCCCN1C(=O)CC(N2CCOCC2)C1=O (stereo not drawn) | -9.74% (inactive)
COC(=O)CCCCC1=CCC2C(=O)C=C(O)C2C1 (stereo not drawn) | -0.75% (inactive)
COc1cc(-c2n[nH]c(=S)n2Cc2ccccc2)cc(OC)c1OC | -2.96% (inactive)
O=C1NC[C@H](Cc2ccc(O)cc2)N(C[C@H]2CCCN2C[C@H](Cc2ccccc2)N2C[C@H](Cc3ccccc3)N(CCc3ccccc3)C(=O)C2=O)C1=O | -7.56% (inactive)
O=C(Oc1ccc(-c2nc(-c3ccccn3)no2)cc1)c1ccccc1 | 92.9% (active)
CCOc1ccc(NC(=O)CN(C)C(=O)CSc2ccccc2)cc1OCC | 2.8% (inactive)
CCc1nc2ccccc2c(C(=O)NCc2ccc(OC)cc2)c1C | -1.16% (inactive)
O=C(NCc1ccc(F)cc1F)[C@@H]1CCCN1C(=O)[C@@H]1CCCN1C(=O)c1cccc(Cl)c1 | 22.6% (inactive)
CC(=O)N1CCN(S(=O)(=O)c2c(F)cc(F)c(Cl)c2F)CC1 | -11.6% (inactive)
Cc1cccc(N2CCN(C(=O)COCc3cc(-c4ccc5c(c4)OCO5)on3)CC2)c1C | -13.9% (inactive)

Compound | inhibition
O=S(=O)(NCC1CCCO1)c1ccc2ccccc2c1 (stereo not drawn) | -2.08% (inactive)
Cc1cc(Br)ccc1NC(=O)c1sc2ncn(CC(=O)N3CCN(c4ccccn4)CC3)c(=O)c2c1C | 9.08% (inactive)
CCN(CC)S(=O)(=O)c1ccc(C(=O)N2CCN(C3=NS(=O)(=O)c4ccccc43)CC2)cc1 | -0.95% (inactive)
Nc1ccccc1SC(C[N+](=O)[O-])c1ccccc1 (stereo not drawn) | 61.3% (active)
CC(C)CN(CC(C)C)CC(O)CN(c1ccccc1)S(=O)(=O)c1ccccc1[N+](=O)[O-] (stereo not drawn) | 16% (inactive)
CC(C)C[C@H]1CNC(=O)C(=O)N1C[C@H]1CCCN1C[C@H](Cc1ccc(O)cc1)N1C[C@H](CC(C)C)N(CC2CCCCCC2)C(=O)C1=O | 1.64% (inactive)
Cc1cc(C)cc(NC(=O)N2CCC(NC(=O)c3ccc(F)cc3)CC2)c1 | -39.6% (inactive)
Nc1nc(SCC(=O)Nc2cc(C(F)(F)F)ccc2Cl)[nH]c(=O)c1NC(=O)c1ccco1 | 10% (inactive)
O=C(C1CCC1)N1CCN(S(=O)(=O)c2ccc([N+](=O)[O-])cc2)CC1 | 4.46% (inactive)
CC(C)n1cnc2c(Nc3cccc(Cl)c3)nc(N(CCO)CCCO)nc21 | 54.7% (active)
CC(=O)N1Cc2cc(C(=O)NCc3cccc(F)c3)nc(-c3cccc(C4=CCCC4)c3)c2[C@H]1CCO | -25.9% (inactive)
CC(C)(C)c1ccc(Oc2ccc(N)cc2)cc1 | 99% (active)
O=C(NNS(=O)(=O)c1ccccc1)c1cnn(-c2ccc(Cl)cc2)c1C(F)(F)F | 4.65% (inactive)
COc1ccccc1C(=O)c1ccccc1C(=O)c1ccccc1 | 9.79% (inactive)
O=C(C(c1ccccc1)c1ccccc1)N1CCN(CC(O)COc2ccccc2)CC1 (stereo not drawn) | 3.97% (inactive)
COCCNc1nc2nonc2nc1N1CCCC1c1nccs1 (stereo not drawn) | -4.57% (inactive)
O=C1c2ccccc2C(c2nc3ccccc3[nH]2)N1c1ccccc1 (stereo not drawn) | 20.9% (inactive)
Nc1[nH]c(C(=O)c2ccccc2)c(-c2ccc(Br)cc2)c1C(=O)NC1CC1 | -5.57% (inactive)
